Common to all, as to design: scale not given: direction of the effect not stated beside the values
Assay [1] deals with Protein translocase subunit SecA (Escherichia coli (strain K12)) (UniProt P10408). Nature of the assay: Assay to Identify E. coli SecA ATPase Inhibitors. As to conditions: 30 µM. It is filed as functional.
Assay [2] has as its target T1, Ubiquitin-activating enzyme e1, putative (Leishmania donovani (strain BPK282A1)) (UniProt E9BSI1).
T1 sequence (whole entry): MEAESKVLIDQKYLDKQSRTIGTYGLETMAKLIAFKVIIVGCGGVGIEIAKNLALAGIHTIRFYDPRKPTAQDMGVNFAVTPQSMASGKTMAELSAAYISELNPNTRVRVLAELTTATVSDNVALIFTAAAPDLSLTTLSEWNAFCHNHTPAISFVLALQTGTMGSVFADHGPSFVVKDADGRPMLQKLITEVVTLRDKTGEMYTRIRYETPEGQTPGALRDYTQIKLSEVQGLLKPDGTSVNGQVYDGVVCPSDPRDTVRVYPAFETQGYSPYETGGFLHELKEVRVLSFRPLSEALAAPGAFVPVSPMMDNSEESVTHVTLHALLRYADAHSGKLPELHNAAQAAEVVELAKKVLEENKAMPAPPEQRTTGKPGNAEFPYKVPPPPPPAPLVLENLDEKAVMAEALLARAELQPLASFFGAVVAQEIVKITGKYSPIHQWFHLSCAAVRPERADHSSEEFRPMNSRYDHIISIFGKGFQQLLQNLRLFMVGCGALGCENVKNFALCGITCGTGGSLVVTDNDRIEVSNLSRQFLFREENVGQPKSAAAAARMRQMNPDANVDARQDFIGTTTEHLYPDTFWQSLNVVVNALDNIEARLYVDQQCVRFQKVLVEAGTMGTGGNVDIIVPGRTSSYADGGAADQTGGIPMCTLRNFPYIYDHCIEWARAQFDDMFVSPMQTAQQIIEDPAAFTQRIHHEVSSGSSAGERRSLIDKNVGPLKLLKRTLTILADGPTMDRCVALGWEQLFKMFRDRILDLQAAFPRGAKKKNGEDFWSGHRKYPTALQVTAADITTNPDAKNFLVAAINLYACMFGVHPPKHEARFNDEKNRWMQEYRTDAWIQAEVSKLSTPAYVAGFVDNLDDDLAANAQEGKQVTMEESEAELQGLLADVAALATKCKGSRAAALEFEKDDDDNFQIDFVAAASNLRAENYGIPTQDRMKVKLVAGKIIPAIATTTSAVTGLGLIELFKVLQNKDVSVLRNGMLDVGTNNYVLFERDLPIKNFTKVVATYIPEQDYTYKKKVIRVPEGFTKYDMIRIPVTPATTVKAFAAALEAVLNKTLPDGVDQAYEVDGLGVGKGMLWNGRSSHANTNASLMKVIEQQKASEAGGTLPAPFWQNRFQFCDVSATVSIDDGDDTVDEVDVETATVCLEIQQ
Nature of the assay: Leishmania donovani Ubiquitin Activating Enzyme (LdE1). It is filed as functional. To be noted: 30 µM.

The target of assay [3] is T2, Aspartate--tRNA(Asp/Asn) ligase (Mycobacterium tuberculosis (strain ATCC 25618 / H37Rv)) (UniProt P9WFW3). Further: in the data most compounds retested in dose-response had high values.
T2 sequence (whole entry): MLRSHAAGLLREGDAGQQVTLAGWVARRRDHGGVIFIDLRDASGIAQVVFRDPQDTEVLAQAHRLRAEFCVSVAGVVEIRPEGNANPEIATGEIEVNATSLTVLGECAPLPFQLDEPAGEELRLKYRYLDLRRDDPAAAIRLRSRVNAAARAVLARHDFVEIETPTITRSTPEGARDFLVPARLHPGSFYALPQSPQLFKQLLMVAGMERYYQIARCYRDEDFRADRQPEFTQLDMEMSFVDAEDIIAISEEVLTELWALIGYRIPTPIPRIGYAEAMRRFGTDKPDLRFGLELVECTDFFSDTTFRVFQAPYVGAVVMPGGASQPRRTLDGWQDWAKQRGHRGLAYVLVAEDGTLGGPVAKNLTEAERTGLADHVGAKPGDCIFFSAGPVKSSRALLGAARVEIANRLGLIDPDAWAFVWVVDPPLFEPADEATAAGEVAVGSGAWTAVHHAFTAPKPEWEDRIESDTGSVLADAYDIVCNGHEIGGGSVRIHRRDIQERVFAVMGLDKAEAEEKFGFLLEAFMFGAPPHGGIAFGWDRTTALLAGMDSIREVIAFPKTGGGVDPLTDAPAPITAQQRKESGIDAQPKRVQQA
Nature of the assay: Assay for Asp RNA synthetase-1 from Mycobacterium tuberculosis. It is filed as functional. As to conditions: 30 µM.

The target in assay [4] is AMP-activated protein kinase, AMPK (Homo sapiens) (UniProt P54646+O43741+P54619+Q9UGJ0+Q9Y478+Q13131+Q9UGI9). Description: AMP-dependent Kinase enzyme assay. An in vitro enzyme assay that detects ADP turnover that is directly proportional to AMPK activity. This uses naive AMPK that is activated during the assay with MK-8722. It is filed as functional. As to conditions: 30 µM.

The target in assay [5] is Sialic acid-binding Ig-like lectin 9 (Homo sapiens) (UniProt Q9Y336). Description: Hs-Siglec9 ALPHAscreen SOP 20170721. To be noted: 10 µM. For orientation: Alpha assays give light when donor and acceptor beads are brought close together.
Sialic acid-binding Ig-like lectin 9 (Homo sapiens), sequence (Q9Y336 whole entry): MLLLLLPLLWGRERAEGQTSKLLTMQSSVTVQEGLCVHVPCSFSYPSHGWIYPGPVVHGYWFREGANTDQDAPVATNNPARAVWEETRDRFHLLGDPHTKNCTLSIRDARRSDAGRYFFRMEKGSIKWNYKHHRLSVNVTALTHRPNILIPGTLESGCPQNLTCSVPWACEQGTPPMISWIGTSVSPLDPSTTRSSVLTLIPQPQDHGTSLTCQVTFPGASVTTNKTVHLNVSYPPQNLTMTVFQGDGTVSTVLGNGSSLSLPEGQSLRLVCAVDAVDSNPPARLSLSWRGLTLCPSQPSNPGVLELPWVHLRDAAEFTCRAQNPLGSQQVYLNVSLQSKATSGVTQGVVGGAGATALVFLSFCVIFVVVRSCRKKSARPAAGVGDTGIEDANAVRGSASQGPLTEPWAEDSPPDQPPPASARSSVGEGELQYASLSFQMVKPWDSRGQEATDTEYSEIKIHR
For a further assay, the system named is Trypanosoma cruzi. Description: Trypanosoma cruzi phosphomannomutase and mannose-1-phosphate guanylyltransferase assay. In kind it is functional. As to conditions: 10 µM.
The target in assay [6] is T3, Arginase-2, mitochondrial (Homo sapiens) (UniProt P78540).
T3 sequence (whole entry): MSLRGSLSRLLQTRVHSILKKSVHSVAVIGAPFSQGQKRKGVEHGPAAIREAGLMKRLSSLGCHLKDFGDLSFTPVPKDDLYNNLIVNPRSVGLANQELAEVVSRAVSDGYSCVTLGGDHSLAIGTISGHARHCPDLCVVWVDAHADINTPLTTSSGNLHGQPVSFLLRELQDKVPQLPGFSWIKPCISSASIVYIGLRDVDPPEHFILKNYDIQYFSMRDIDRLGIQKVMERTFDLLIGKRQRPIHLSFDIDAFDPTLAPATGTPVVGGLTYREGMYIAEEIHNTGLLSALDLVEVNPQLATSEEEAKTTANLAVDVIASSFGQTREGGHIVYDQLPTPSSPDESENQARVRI
Description: in vitro enzyme assay to detect the production of urea directly proportional to the activity of Arginase II. Further: in the data most compounds retested in dose-response had high values. It is filed as functional. As to conditions: 33.3 µM.

Assay [7] has as its target T4, Proteasome subunit beta (Trypanosoma cruzi) (UniProt O96673).
T4 sequence (whole entry): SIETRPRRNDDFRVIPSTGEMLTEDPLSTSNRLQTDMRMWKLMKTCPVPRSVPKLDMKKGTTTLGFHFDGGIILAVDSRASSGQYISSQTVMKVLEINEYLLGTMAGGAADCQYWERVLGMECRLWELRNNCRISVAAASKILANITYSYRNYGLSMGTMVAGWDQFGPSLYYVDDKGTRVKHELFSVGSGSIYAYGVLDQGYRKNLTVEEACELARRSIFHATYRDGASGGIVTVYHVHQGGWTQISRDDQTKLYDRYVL
Description: Trypanosoma cruzi proteasome chymotrypsin-like activity (TcProtChymo) assay. Further: in the data most compounds retested in dose-response had high values. It is filed as functional. As to conditions: 9.37 µM.

The next assay is filed under the species Homo sapiens. Description: To identify inhibition of the IFN signalling (Jak-Stat) pathway via expression of an eGFP reporter gene under the control of an IFN-stimulated response element (ISRE) containing MxA promoter. It is filed as functional. As to conditions: 30 µM.
Assay [8] deals with Shiga toxin 2 (Escherichia coli O157:H7) (UniProt P09385+P09386). Nature of the assay: E. coli 0.157:H7 Shiga Toxin SOP - stx2 screening assay. In kind it is functional. As to conditions: 30 µM.
The target of assay [9] is T5, Tyrosyl-tRNA synthetase, putative (Trypanosoma cruzi (strain CL Brener)) (UniProt Q4DSP6).
T5 sequence (whole entry): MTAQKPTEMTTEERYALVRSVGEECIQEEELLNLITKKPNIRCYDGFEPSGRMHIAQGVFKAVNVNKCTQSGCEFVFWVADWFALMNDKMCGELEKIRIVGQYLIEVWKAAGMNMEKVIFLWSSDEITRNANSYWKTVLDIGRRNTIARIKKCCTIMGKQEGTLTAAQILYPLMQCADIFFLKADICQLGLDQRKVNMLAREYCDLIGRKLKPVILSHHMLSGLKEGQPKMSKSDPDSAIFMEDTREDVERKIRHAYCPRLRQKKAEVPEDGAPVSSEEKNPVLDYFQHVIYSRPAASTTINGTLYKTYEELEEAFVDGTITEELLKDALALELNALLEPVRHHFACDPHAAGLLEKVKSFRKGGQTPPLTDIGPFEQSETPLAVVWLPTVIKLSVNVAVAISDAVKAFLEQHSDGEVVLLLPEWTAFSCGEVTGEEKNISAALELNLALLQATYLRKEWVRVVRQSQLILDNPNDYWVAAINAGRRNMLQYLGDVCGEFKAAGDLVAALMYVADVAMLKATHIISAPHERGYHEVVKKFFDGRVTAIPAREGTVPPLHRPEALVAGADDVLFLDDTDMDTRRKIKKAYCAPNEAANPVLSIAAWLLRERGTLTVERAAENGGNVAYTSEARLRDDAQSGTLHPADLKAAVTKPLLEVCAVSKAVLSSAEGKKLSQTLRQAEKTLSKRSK
Nature of the assay: Trypanosoma cruzi tyrosyl tRNA synthetase (TcYRS) _High Tyrosine SOP. Further: in the data most compounds retested in dose-response had high values. It is filed as functional. To be noted: 30 µM.

Assay [10] concerns the target T5, Tyrosyl-tRNA synthetase, putative (Trypanosoma cruzi (strain CL Brener)). Nature of the assay: Trypanosoma cruzi tyrosyl tRNA synthetase (TcYRS) SOP. To be noted: 30 µM. In kind it is functional.
For assay [11], the target named is Chromo domain-containing protein 1 (Saccharomyces cerevisiae (strain ATCC 204508 / S288c) (Baker's yeast)) (UniProt P32657). Nature of the assay: ScCHD-1 Enzyme Inhibition Assay. Further: in the data most compounds retested in dose-response had high values. In kind it is functional. To be noted: 30 µM.
Chromo domain-containing protein 1 (Saccharomyces cerevisiae (strain ATCC 204508 / S288c) (Baker's yeast)), sequence (P32657 whole entry, the tested form may be a part): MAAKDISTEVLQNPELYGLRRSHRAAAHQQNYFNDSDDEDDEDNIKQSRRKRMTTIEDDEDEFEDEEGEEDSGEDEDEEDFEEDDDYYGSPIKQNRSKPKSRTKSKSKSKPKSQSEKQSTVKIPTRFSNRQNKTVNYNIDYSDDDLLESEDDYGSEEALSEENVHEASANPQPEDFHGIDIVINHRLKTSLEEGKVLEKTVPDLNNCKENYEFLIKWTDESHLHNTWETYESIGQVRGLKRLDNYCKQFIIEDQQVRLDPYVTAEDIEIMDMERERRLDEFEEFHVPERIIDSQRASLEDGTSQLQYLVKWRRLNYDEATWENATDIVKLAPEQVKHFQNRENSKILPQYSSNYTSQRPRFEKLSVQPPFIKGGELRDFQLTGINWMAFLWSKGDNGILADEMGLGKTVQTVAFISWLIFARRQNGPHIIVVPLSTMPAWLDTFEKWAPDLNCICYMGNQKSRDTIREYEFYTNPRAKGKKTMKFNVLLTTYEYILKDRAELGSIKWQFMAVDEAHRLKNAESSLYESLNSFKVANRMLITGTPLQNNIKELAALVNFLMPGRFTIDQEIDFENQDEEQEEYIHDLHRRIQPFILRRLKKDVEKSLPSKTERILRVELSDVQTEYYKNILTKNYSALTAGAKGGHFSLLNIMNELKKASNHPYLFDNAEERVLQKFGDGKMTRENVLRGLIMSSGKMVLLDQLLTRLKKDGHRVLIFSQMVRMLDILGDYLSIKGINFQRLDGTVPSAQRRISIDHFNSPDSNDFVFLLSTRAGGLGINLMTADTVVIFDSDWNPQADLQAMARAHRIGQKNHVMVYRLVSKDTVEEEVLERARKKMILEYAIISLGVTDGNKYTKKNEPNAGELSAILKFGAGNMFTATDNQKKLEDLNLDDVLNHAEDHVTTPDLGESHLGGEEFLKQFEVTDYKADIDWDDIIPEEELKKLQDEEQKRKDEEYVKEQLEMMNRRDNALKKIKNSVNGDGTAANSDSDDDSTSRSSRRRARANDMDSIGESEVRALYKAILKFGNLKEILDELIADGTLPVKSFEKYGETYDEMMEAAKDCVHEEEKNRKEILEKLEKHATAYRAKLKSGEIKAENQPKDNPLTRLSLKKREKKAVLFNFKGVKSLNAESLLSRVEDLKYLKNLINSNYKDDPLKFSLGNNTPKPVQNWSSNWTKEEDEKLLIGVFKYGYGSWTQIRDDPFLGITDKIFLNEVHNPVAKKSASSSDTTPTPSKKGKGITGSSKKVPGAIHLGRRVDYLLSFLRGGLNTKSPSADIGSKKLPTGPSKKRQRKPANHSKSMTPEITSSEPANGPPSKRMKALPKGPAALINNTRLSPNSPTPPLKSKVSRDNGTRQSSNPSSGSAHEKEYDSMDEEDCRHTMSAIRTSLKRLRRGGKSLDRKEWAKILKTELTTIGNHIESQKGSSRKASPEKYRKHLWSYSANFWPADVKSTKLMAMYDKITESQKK

For some assays here: Potency and affinity values are given separately.

Protein translocase subunit SecA (Escherichia coli (strain K12)), sequence (P10408 whole entry): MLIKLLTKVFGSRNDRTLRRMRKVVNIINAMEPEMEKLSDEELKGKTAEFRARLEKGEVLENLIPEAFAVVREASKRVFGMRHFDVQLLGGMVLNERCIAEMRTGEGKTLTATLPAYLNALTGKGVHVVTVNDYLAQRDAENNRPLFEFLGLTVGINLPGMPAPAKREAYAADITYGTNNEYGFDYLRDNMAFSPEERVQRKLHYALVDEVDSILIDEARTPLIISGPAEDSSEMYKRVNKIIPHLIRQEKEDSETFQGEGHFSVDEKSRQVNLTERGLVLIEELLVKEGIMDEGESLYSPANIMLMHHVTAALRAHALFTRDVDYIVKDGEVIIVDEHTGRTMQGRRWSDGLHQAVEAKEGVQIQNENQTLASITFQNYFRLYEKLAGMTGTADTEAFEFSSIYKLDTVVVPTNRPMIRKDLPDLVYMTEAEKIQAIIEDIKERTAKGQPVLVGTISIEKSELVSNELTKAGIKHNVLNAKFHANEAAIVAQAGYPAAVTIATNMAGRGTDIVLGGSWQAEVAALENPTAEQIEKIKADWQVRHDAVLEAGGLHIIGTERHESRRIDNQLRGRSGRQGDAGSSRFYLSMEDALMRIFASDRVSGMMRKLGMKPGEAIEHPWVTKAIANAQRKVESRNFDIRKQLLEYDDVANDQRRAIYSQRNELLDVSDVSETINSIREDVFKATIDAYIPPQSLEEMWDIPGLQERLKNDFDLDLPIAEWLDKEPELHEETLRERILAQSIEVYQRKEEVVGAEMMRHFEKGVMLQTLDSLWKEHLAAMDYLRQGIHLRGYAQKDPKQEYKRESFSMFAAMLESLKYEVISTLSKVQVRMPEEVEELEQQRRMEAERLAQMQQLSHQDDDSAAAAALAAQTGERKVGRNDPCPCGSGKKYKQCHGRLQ

For `c1cncc(OC[C@]23COC[C@H]2CN(Cc2cccs2)C3)c1`, the Percent Effect in assay [1] was -3.94%; in [2], 5.41%; in [3] it was 4.12%; in assay [4], 0.208%; in [5], -2.85%; with Trypanosoma cruzi it was -2.34%. For the same compound, the Percent Effect in [6] was -0.417%; in assay [7] it was 6.85%; in the assay filed under Homo sapiens, 11.9%; in assay [8], -3%; in assay [9], 6.93%; in assay [10] it was 15.8%. In assay [11], the Percent Effect turned out to be 4.29%.
With `Cc1cc(N2CCN3CCCCC3C2)n2nc(C)c(C)c2n1` (stereo not given), the Percent Effect was -1.84% in [1]; 6.94% in [2]; -12.4% in [3]; -4.39% in assay [4]; -5.54% in assay [5]; -2.43% in the assay on Trypanosoma cruzi. Further, the Percent Effect is -0.442% in assay [6]; 14.7% in [7]; -15.5% in the assay filed under Homo sapiens; 4.77% in assay [8]; 4.21% in assay [9]; 10.3% in [10]. The Percent Effect in assay [11] is -3.52%.
Regarding `Cc1ccccc1CC(C)NCc1c(C)nn(C)c1N1CCOCC1` (stereo not given), the Percent Effect in assay [1] is -3.17%; in assay [2] it was -1.39%; in assay [3], -4.34%; in assay [4], -1.27%; in assay [5], -1.05%; in the assay on Trypanosoma cruzi, 5.93%. The Percent Effect in assay [6] was -2.21%; in assay [7] it was 2.46%; in the assay listed under Homo sapiens, -20.6%; in assay [8], 16.3%; in assay [9] it was 3.16%; in assay [10], 2.56%. Moreover, the Percent Effect in assay [11] worked out at 102%.
With `Cc1cccc(CO[C@@H]2CC[C@H]3[C@H]2OCCN3Cc2ccsc2)n1`, the Percent Effect in [1] was -6.22%; in assay [2], 21.3%; in [3], 0.204%; in assay [4] it was -3.76%; in [5] it was 1.99%; in the assay on Trypanosoma cruzi, 4.44%. Moreover, the Percent Effect in assay [6] is -38.9%; in assay [7], 13.3%; in the assay filed under Homo sapiens, 20.3%; in assay [8], -20.4%; in assay [9], 3.12%; in assay [10], 15%. Further, in [11], the Percent Effect is -6.6%.
Regarding `O=C1[C@H]2CN(Cc3cccs3)C[C@H]2CN1c1cncnc1`, the Percent Effect in assay [1] is -5.75%; in [2], 2.6%; in [3] it was -7.76%; in [4], 1.57%; in assay [5], 4.28%; in the assay with Trypanosoma cruzi it was -3.25%. Besides, the Percent Effect in assay [6] was -8.28%; in [7] it was 9.65%; in the assay filed under Homo sapiens it was 7.38%; in assay [8] it was -49.4%; in [9], 2.15%; in assay [10], 1.24%. Also, the Percent Effect in assay [11] is 1.9%.
